Tau fluor cs: counter-screen for tau fibril formation inhibitors; tau K18 P301L Alexa594 fluorescence, heparin fibrillization; Potency, µM (titrated, usually from 57.7 µM), without a hit: at the highest dose activity change, negative = decrease; actives 0.93% (n = 280,000); AID 1463; also: potency is read from the fitted curve at half-maximal effect; % is scaled to controls: 0 for no effect and ±100 for the full control effect; nearly all actives have a fitted effect of over 55% in size
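Human K18 P301L tau (15 uM unlabeled plus 0.24 uM Alexa 594-labeled, final) in 100 mM sodium acetate pH 7 was mixed with compound and 20 uM heparin and incubated 6 hr at 37 C.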
Tau FP inhib: inhibitors of human tau fibril formation. AID 1468. actives 0.39% (n = 280,000). Potency, µM (highest dose often 57.7 µM), for inactives: top-dose activity, negative = inhibition, hits mostly inhibitors. K18 P301L tau heparin fibrillization, Alexa594 FP, 6 h; also: potency is read from the fitted curve at half-maximal effect; % is scaled to controls: 0 for no effect and ±100 for the full control effect; nearly all actives have a fitted effect of over 55% in size
Target sequence (P10636 561-689 P618L limits assumed): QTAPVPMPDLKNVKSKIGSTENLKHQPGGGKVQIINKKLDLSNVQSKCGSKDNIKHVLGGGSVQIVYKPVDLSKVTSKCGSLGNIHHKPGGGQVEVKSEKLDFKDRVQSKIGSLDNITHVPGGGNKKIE
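Human K18 P301L fragment (15 uM unlabeled plus 0.24 uM Alexa 594-labeled) in 100 mM sodium acetate pH 7 with compound, aggregation induced by 20 uM heparin for 6 hr at 37 C. ThT (30 uM) added for 1 hr, then Alexa 594 FP read.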
TexasRed fluor: counter-screen for TRb-SRC2 inhibitors: fluorescence interference | actives 0.29% (n = 280,000) | AID 1479 | TRb/SRC2 Texas Red total fluorescence interference | Potency, µM (series often up to 106 µM), inactives show top-dose fluorescence change, negative = quenching; active = well fitted curve in either direction with a large enough effect; inconclusive = small, poorly fitted or top-dose-only effect; also: potency is read from the fitted curve at half-maximal effect; % is scaled to controls: 0 for no effect and ±100 for the full control effect
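Flags fluorescent or light-absorbing compounds by total fluorescence, S + 2P, at 555 nm excitation and 632 nm emission. Mixture: 20 nM Texas Red SRC2 peptide, 0.6 uM human TRb LBD, 1 uM T3, 5% DMSO; compound exposure 5 h at ambient temperature.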
TRb-SRC2 inh: disrupts binding of human TR beta to SRC2. P10828. TRbeta-SRC2 peptide binding, fluorescence polarization; receptor liganded with 1 µM T3. Potency, µM (doses to about 106 µM), for the others: at the highest dose activity change, negative = inhibition, most hits filed as inhibitors. actives 0.065% (n = 280,000);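 also: potency is read from the fitted curve at half-maximal effect; plate controls were bound peptide for no effect and peptide without receptor for full effect; nearly all actives have a fitted effect of over 50% in size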
Target sequence (P10828 whole entry, looked up): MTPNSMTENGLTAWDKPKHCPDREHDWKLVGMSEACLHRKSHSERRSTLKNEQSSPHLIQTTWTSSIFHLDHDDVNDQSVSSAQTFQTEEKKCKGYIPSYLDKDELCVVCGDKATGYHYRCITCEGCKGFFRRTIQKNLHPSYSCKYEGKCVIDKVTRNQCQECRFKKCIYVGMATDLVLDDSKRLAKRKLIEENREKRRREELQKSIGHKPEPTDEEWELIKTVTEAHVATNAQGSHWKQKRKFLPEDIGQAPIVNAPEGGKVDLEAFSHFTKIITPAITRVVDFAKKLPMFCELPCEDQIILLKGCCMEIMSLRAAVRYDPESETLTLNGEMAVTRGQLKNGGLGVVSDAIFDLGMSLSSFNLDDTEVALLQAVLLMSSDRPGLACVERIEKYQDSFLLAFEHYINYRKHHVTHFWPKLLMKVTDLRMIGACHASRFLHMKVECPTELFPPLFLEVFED
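Fluorescence polarization of 20 nM Texas Red SRC2 peptide with 0.6 uM human TRb ligand-binding domain, in Tris buffer with 1uM T3 and 5% DMSO. Incubated 5 hr ambient; normalized to unbound and bound controls.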
Tau fibril ThT: inhibitors of human tau fibril formation, thioflavin T binding; recombinant tau K18 P301L, heparin-induced fibrillization, ThT fluorescence; actives 2.1% (n = 270,000); P10636; Potency, µM (doses to about 57.4 µM), inactives show top-dose activity, negative = inhibition, most hits filed as inhibitors; also: potency is read from the fitted curve at half-maximal effect; % is scaled to controls: 0 for no effect and ±100 for the full control effect; nearly all actives have a fitted effect of over 55% in size
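K18 P301L tau (15 uM + 0.24 uM Alexa 594-tagged), heparin 20 uM, NaOAc pH 7, 6 h 37 C; ThT 30 uM, 1 h RT, ex 450/em 510 nm.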
Tau fibril TEM: Inhibits tau K18 fibrillization by TEM grading; actives 70% (n = 45); shares compounds with Tau fibril ThT; AID 1719; fibril grade (0 = clumped fibrils, 4 = only tiny pieces) (no concentration beside the values); recombinant tau K18 P301L fibrillization, TEM grading; stronger effect = higher value;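 active = compounds whose electron micrographs showed tau fibrils broken into shorter filaments or fragments, graded high on fibril breakup; inconclusive = micrographs gave an unclear fibril picture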
tau fibril sed: tau fibrillization inhibition by sedimentation | AID 1720 | inhibition, % at 100 µM | actives 50% (n = 110) | recombinant tau K18 P301L (four-repeat tau fragment), sedimentation SDS-PAGE densitometry | shares compounds with Tau fibril ThT; in the data active = inhibition above about 40%; inconclusive = no clear call, values can overlap the other calls; inactive = below about 18%
* = called active by the depositor; ? = inconclusive; . = no result shown; ! = a repeat was not active; [ ] = another dose, or the depositor's remark. Only some compounds are listed: those with a hit (about 3.1% of all), similar ones and a draw of the others. Unless noted, calls follow the shape of the dose curve; as a rule, active = well fitted curve in the direction sought with a large enough effect; inconclusive = small, poorly fitted or top-dose-only effect, or another doubt; inactive = no such curve, though single readings can be large; an effect the other way counts as inactive or inconclusive.

SMILES	Tau fluor cs	Tau FP inhib	TexasRed fluor	TRb-SRC2 inh	Tau fibril ThT	tau fibril sed	others
O=S(=O)(c1ccc(NC(=S)N/N=C/c2ccc(N3CCOCC3)cc2)cc1)N1CCOCC1	?	14%	-1%	5%	?	11
CCC1CN(S(=O)(=O)c2cc(-c3onc(C)c3C)ccc2C)c2cc(Cl)ccc2O1 (stereo unspecified)	-19%	-12%	-2%	2%	1%	.
COC(=O)CSc1nc2ccc(NC(=O)CSc3nnnn3Cc3ccccc3)cc2s1	?	?	-2%	3%	?	18
O=[N+]([O-])c1ccc(NCCCN2CCOCC2)c([N+](=O)[O-])c1	-11%	-18%	-2%	-3%	?	.
CCOC(=O)c1nn(-c2ccccc2)c(=O)c2c(N)scc12	?	?	-8%	4%	8.9µM*	73*	Tau fibril TEM=2*
CC(=O)Nc1cccc(NC(=O)CSc2ccc(-c3sc(-c4ccccc4)nc3C)nn2)c1	?	-12%	-1%	-2%	?	.
Cc1cc(-c2ccc(S(=O)(=O)Nc3cccc(Cl)c3C)cc2)on1	-27%	-14%	-2%	-1%	3%	.
Cc1ccc(Nc2nc(CSc3nnnn3C)cs2)cc1	?	4%	1%	-12%	?	.
Cc1ccc(NC(=O)COc2ccccc2C(=O)Nc2ccccc2)cc1Cl	?	4.5µM*	0%	13%	-1%	.
O=C(Nc1nnc(S(=O)(=O)Nc2ccccc2)s1)C1CCCCC1	?	-18%	2%	-1%	?	10
Cc1ccc(NC(=S)NC(=O)/C=C/c2ccco2)c(O)c1	-30%	-1%	-9%	-14%	?	.
Cn1c(=O)oc2cc(S(=O)(=O)N3CCC(C(=O)N4CCN(c5ccc(Cl)cc5)CC4)CC3)ccc21	-18%	0%	-1%	-4%	-9%	.
COc1cc(/C=N/N=C2/NC(=O)C(CC(=O)O)S2)ccc1OCc1ccc(Cl)cc1 (stereo unspecified)	4%	12%	-19%	5%	-8%	18
Cc1onc(-c2ccccc2)c1C(=O)NC(=S)Nc1sc2c(c1C#N)CCCC2	-28%	?	-1%	-1%	28µM*	.
COC(=O)c1c(NC(=O)CCCOc2ccc(C)cc2)sc2c1C(C(=O)OC)CC2 (stereo unspecified)	?	?	6%	2%	7.9µM*	56*	Tau fibril TEM=2*
CCCCC(=O)N1CCc2cc(OC)c(OC)cc2C1COc1ccc(OC)cc1 (stereo unspecified)	-6%	0%	-1%	5%	-5%	.
Oc1ccc(/C=N\Nc2cc(N3CCOCC3)nc(N3CCOCC3)n2)c(O)c1	?	3%	-3%	-6%	?	.
Nc1scc2c(C(=O)N3CCOCC3)nn(-c3ccccc3)c(=O)c12	.	.	.	.	.	89*
CN(C)C(=O)c1ccc(-c2cc[nH]c(=O)c2N)cc1	.	.	.	.	.	48*	Tau fibril TEM=0
COC(=O)c1c(NC(=O)C(C)(C)C)sc2c1C(C(=O)OC)CC2 (stereo unspecified)	-3%	2%	-5%	-8%	-5%	17
COC(=O)c1c(NC(=O)CCCOc2cccc(C)c2)sc2c1C(C(=O)OC)CC2 (stereo unspecified)	-28%	?	?	-3%	3.2µM*	56*	Tau fibril TEM=2*
CCCCC1=CC2=C(OC(C)=O)C(=O)C(C)(OC(=O)c3ccco3)C(=O)C2=CO1 (stereo unspecified)	-16%	?	1%	10%	?	.
CCCCc1ccc(C2C(C#N)=C(N)SC(N)=C2C#N)s1	25µM*[quencher]	?	-1%	5%	25µM*	.
Cc1cccc(N2CCN(C(=O)C3CCCN(S(=O)(=O)c4ccc5c(c4)oc(=O)n5C)C3)CC2)c1C (stereo unspecified)	-15%	-5%	-2%	-4%	-12%	.
CC(=O)OC[C@@H]1O[C@H](C/C=N\OCC[C@H]2C=C[C@H](OC(C)=O)[C@@H](COC(C)=O)O2)C=C[C@@H]1OC(C)=O	-8%[11.6 µM]	-5%[11.6 µM]	-1%[11.2 µM]	-1%[11.2 µM]	-5%[11.5 µM]	.
SMILES	Tau fluor cs	Tau FP inhib	TexasRed fluor	TRb-SRC2 inh	Tau fibril ThT	tau fibril sed	others
O=C(CCC(=O)N1CC2CCCN2c2ccccc21)NCc1cccc(Cl)c1 (stereo unspecified)	?	4%	-28%	-2%	?	.
COc1cccc2c1nc(C)c1cc(C)oc12	-7%	-1%	-3%	-22%	-11%	.
CCCC1=NN(c2ccc([N+](=O)[O-])cc2)C(=O)/C1=C/N(C)C	-16%	1%	-3%	-7%	?	.
Cc1cccc(NC(=O)Cn2ncc3c4ccccc4n(Cc4ccccc4)c3c2=O)c1C	-11%	-4%	-2%	3%	-6%	.
Cc1cn(C)c(CC(=O)Nc2ccc(F)cc2Cl)c1C(=O)O	10%	2%	0%	2%	7%	.
CCOC(=O)C1=C(CN2CCN(c3ccc(OC)cc3)CC2)NC(=O)NC1c1ccc(OC)cc1 (stereo unspecified)	-14%	2%	100µM*[quencher]	-20%	-15%	.
O=C1/C(=C/c2ccccc2)Oc2ccccc21	-10%[11.6 µM]	7%[11.6 µM]	-2%[11.2 µM]	6%[11.2 µM]	-17%[11.5 µM]	.
CNc1cccccc1=S	-29%	?	-5%	1%	13µM*	.
O=C(NCCCN1CCN(c2ccc(F)cc2)CC1)c1sc2ncccc2c1-n1cccc1	-5%	-1%	-7%	8%	-4%	.
O=C(CSc1nccn1Cc1ccc(Cl)cc1)Nc1ccc2c(c1)OCO2	-25%	6%	-6%	2%	-4%	.
COc1ccc(/C=C/C(=O)O)cc1	6%	3%	45µM*![fluorescent]	25µM*!	6%	.
CN(c1ccccc1)S(=O)(=O)c1nnc(NC(=O)COc2ccccc2)s1	?	?	-25%	-6%	?	?
O=[N+]([O-])c1cc(S(=O)(=O)N2CCCC2)ccc1NN=C1CCCCC1	-3%	4%	0%	-7%	-3%	.
COc1ccc(C2=Nn3c(nnc3-c3ccc(OC)c(OC)c3)SC2)cc1	.	.	-2%	-5%	.	.
Cc1cccc(N2CCN(S(=O)(=O)c3ccc(-c4cc(C(F)(F)F)on4)s3)CC2)c1C	-7%	?	-3%	3%	5%	.
O=C(Nc1c(C(=O)N2CCN(c3ccccc3)CC2)oc2ccccc12)c1ccco1	?	1%	-32%	8%	?	.
CCN1/C(=C/c2ccc3cccc(C)c3[n+]2CC)Sc2ccccc21	18%	?	-1%	0%	?	.
COc1cc(OC)c(NC(=O)c2c3c(nc4ccccc24)C(=O)N(C2CCCCC2)C3)cc1Cl	7%	11%	1%	-1%	?	.
Nc1c(-c2ccncc2)cc[nH]c1=O	.	.	.	.	.	55*	Tau fibril TEM=0
CCCOC(=O)c1ccc(Oc2cn[nH]c2-c2ccc(OCC)cc2O)cc1	8.9µM*[quencher]	?	-2%	6%	-8%	.
